From PubChem
An excerpt weighted towards active compounds, which were near 1% of everything screened.
TSHR antagonist: Antagonists of the Thyroid Stimulating Hormone Receptor: HTS campaign. TSHR-expressing cells, TSH-stimulated cAMP HTRF, 2 h; stronger effect = lower value. activity change, negative = inhibition, % at 11.5 µM. hit rate 0.2% among 330,000. AID 504810, 2011;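 active = activity change below a set negative limit, meaning inhibition stronger than a set level, cut at about -70% in these data; inconclusive = activity change between two set negative limits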; note: % is set by controls: 0 for no effect and ±100 for the full control effect
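Inhibition of cAMP made by TSHR-expressing cells under TSH stimulation (4nM final, EC80; 2 h, 37 deg C) is quantified with a one-step lysis HTRF kit, anti-cAMP cryptate versus cAMP-d2.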
RXFP1 antag: qHTS Assay for Antagonists of the Relaxin Receptor RXFP1; Relaxin receptor 1 (Homo sapiens), Q9HBX9; activity change, negative = inhibition, % at 57.5 µM; HEK293-RXFP1, relaxin-stimulated cAMP HTRF, 30 min; stronger effect = lower value; hit rate 0.59% among 350,000;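 active = activity change of -60% or lower, but not beyond a set lower limit; inconclusive = change between -60% and -40%, or beyond the set limit; inactive = change above -40%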; note: % is set by controls: 0 for no effect and ±100 for the full control effect
Target sequence (Q9HBX9 whole entry, looked up): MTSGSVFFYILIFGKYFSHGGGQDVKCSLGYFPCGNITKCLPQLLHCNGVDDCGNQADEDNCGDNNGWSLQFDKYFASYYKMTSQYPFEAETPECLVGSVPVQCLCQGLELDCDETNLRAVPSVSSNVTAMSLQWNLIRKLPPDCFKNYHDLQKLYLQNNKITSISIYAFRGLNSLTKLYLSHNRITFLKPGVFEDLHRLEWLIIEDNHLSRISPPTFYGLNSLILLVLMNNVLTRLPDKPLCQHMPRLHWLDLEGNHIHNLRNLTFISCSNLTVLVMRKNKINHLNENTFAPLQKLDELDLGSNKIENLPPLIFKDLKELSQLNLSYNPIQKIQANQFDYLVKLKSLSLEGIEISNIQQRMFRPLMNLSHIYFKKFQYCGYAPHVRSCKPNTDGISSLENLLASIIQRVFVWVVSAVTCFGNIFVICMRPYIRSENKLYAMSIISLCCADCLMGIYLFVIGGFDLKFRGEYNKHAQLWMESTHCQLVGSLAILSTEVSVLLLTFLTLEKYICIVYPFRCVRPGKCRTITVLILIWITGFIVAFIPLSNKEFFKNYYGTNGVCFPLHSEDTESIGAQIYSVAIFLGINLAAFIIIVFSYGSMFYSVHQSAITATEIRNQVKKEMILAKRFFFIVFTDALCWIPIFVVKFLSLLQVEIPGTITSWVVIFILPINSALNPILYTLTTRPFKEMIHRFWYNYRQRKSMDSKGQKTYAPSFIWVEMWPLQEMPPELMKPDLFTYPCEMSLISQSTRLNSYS
gsp antag: qHTS for Antagonists of gsp, the Etiologic Mutation Responsible for Fibrous Dysplasia/McCune-Albright Syndrome: qHTS | gsp-mutant cells, cAMP HTRF, 30 min | Potency, µM (doses to about 76.9 µM), for the others: top-dose activity change, negative = inhibition, actives largely listed as inhibitors | hit rate 0.4% among 340,000 | AID 624288, 2012; calls by dose curve; cell line not stated here;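 note: intracellular cAMP measured with PDE inhibitor Ro 20-1724 present during compound exposure; potency is the fitted concentration of half-maximal effect; % is set by controls: 0 for no effect and ±100 for the full control effect; nearly all actives have a fitted effect of over 65% in size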
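Cells in G418 medium, seeded 16-24 h, 37C; buffer exchange to DPBS + 1 mM CaCl2, 0.5 mM MgCl2, 0.05% BSA; cpds in DMSO + […] (300 uM stock), 30 min 37C; HTRF cAMP detection.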
gsp ag: qHTS for Agonist of gsp, the Etiologic Mutation Responsible for Fibrous Dysplasia/McCune-Albright Syndrome: qHTS | gsp mutant cells, cAMP HTRF, 30 min | hit rate 0.13% among 340,000 | Potency, µM (highest dose often 76.9 µM), without a hit: at the highest dose activation (cAMP increase), actives largely listed as activators; active = well fitted activation curve with a large enough effect; inconclusive = small, poorly fitted or top-dose-only effect, or another doubt; inactive = no such curve, though single readings can be large or run the other way; cell line not stated here;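 note: phosphodiesterase inhibitor Ro 20-1724 added with compounds to block cAMP breakdown; potency is the fitted concentration of half-maximal effect; nearly all actives have a fitted effect of over 60% in size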
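Cells stably selected in G418 were plated at 2000/well, grown 16-24 hr, then given compounds in DMSO with the PDE inhibitor […] (300 uM solution added) for 30 min at 37C; cAMP was read by HTRF.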
RXFP1 agonist: qHTS Assay for Agonists of the Relaxin Receptor RXFP1. Relaxin receptor 1 (Homo sapiens), Q9HBX9. HEK293T-RXFP1 cAMP TR-FRET, 30 min; response scale: percent of porcine relaxin response, buffer zero. Potency, µM (titrated, usually from 57.5 µM), for the others: top-dose activation, hits mostly activators. hit rate 0.3% among 370,000; active = well fitted activation curve with a large enough effect; inconclusive = small, poorly fitted or top-dose-only effect; note: potency is the fitted concentration of half-maximal effect; % is set by controls: 0 for no effect and ±100 for the full control effect; nearly all actives have a fitted effect of over 60% in size
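cAMP rise read by TR-FRET after 30 min, 37C compound exposure (up to 58 uM) in RXFP1-transfected HEK293 cells with Ro 20174 present. EC50 from Hill-equation fits, with 29 nM porcine relaxin as 100% and buffer as basal.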
* marks the source's active call; other numbers are inactive results; [ ] = another dose, or the depositor's remark.

COc1cc2ccccc2cc1C(=O)Nc1ccc(Cc2ccncc2)cc1 was read as TSHR antagonist -23.1, RXFP1 antag -15.3, gsp antag 35.5µM*, gsp ag -3.9% and RXFP1 agonist 1.0%.
N#CC(c1ccccc1)C(CC(=NO)c1ccccc1)c1ccccc1 (stereo not given) was read as RXFP1 antag -90.8* and gsp ag -0.6%.
Screening CN(C(=O)CCN1C(=O)/C(=C/c2ccc(F)cc2)SC1=S)C1CCS(=O)(=O)C1 (stereo not given) returned RXFP1 antag -1.3 and gsp ag -2.8%.
`CCOC(=O)c1ccccc1NC(=O)CN(c1ccccc1)S(=O)(=O)c1ccc(OCC)cc1` gave RXFP1 agonist -0.8%.
`O=C(COC(=O)c1n[nH]c2ccccc12)Nc1ccccc1` gave TSHR antagonist 2.7, RXFP1 antag -17.6, gsp ag -4.6%[15.4 µM] and RXFP1 agonist -1.7%.
Screening CCC(=O)N1N=C(c2ccc(NS(=O)(=O)c3ccccc3)cc2)CC1c1ccco1 (stereo not given) returned RXFP1 antag -12.4, gsp antag 31.6µM* and gsp ag 5.1%.
Screening CCOC(=O)c1cccc(-n2nnc3c(sc4nc(C)c(Br)c(C)c43)c2=O)c1 returned RXFP1 antag -3.0 and RXFP1 agonist 0.4%.
COc1ccc(Oc2ccc(/C=C/C(=O)c3ccc(O)cc3)cc2[N+](=O)[O-])cc1 was read as TSHR antagonist inconclusive, RXFP1 antag -64.1*, gsp antag -22.1%, gsp ag 5.0% and RXFP1 agonist -1.9%.
For CC(C)(C)OC(=O)CNC(=O)c1[nH]cnc1C(=O)NCCCCCNC(=O)OC(C)(C)C the results were TSHR antagonist -16.1, gsp antag 35.5µM*, gsp ag -1.9% and RXFP1 agonist 0.8%.
CCOC(=O)c1sc(NC(=O)CSc2n[nH]c(-c3ccncc3)n2)c(C#N)c1C was read as TSHR antagonist -74.5*, RXFP1 antag 4.1, gsp antag inconclusive, gsp ag -0.6% and RXFP1 agonist 0.4%.
CC(C)(C)C(=O)COC(=O)c1ccc(N)c([N+](=O)[O-])c1 was read as TSHR antagonist -2.3, RXFP1 antag -2.2, gsp antag 12.8%, gsp ag -15.4% and RXFP1 agonist 1.1%.
CC1(C)CC2(CC(c3ccccc3F)c3ccc(O)c(O)c3O2)NC(=S)N1 (stereo not given) was read as TSHR antagonist 7.8, RXFP1 antag -76.3*, gsp antag -5.0%, gsp ag 14.4%[15.4 µM] and RXFP1 agonist -1.0%.
CCOc1cc(CNCCO)cc(Br)c1OCc1ccc(Cl)cc1Cl was read as TSHR antagonist inconclusive, RXFP1 antag -92.4*, gsp antag 5.6%, gsp ag 18.1% and RXFP1 agonist 2.1%.
CCCNc1nc(NCc2ccccc2OC)c2cnn(C)c2n1 was read as RXFP1 antag -11.3 and RXFP1 agonist -0.2%.
`CC1=NN(c2ccccc2)C(=O)/C1=C/C=C/c1ccc(N(C)C)cc1` gave TSHR antagonist -4.3, RXFP1 antag -20.9, gsp antag 35.5µM*, gsp ag 4.6% and RXFP1 agonist -19.3%.
For Cc1nn(CC(=O)NCc2ccc(F)cc2)c2ccccc12 the results were RXFP1 antag -1.7 and RXFP1 agonist -7.1%.
For N#Cc1c(-c2ccccc2)nc(SCC(=O)NC2CCCCC2)[nH]c1=O the results were TSHR antagonist 10.1, RXFP1 antag -0.6, gsp antag 6.1%, gsp ag inconclusive and RXFP1 agonist 22.4µM*.
COc1ccc(N2CCN(C(=O)CCCCCn3c(=S)[nH]c4cc5c(cc4c3=O)OCO5)CC2)cc1 was read as TSHR antagonist -7.9, RXFP1 antag inconclusive, gsp antag 2.8%, gsp ag 10.9% and RXFP1 agonist inconclusive.
`COc1cc(NC(=O)Cn2nc(C(F)(F)F)c3c2CCC3)cc(OC)c1OC` gave RXFP1 agonist 1.6%.
